Inconclusive results are not listed. A number with no mark means an inactive call. Activity calls are given as the source filed them. Calls follow the shape of the dose curve; as a rule, active = well fitted inhibition curve with a large enough effect; inconclusive = small, poorly fitted or top-dose-only effect; inactive = no such curve, though single readings can be large or run the other way.
Assay: BET inhibitor-based combinations targeting novel dependencies in MECOM-rearranged (r) AML: OCI-AML3 cell line (AID 2202232); also: nearly all actives have a fitted effect of over 35% in size
Settings: CellTiter-Glo luminescence, 48 h; Potency: OCI-AML3 viability; series mostly up to 46 µM; viability (% of control): at the top concentration
Excerpt: Ecotropic viral insertion site 1 (EVI1) is located on chromosome 3q26.2 as part of the MECOM (MDS and EVI1 complex) locus. Under normal hematopoiesis, EVI1 is a regulator of hematopoietic stem cell maintenance and self-renewal and EVI1 levels decrease as the cells differentiate. In approximately 5-10% of de novo acute myeloid leukemia (AML) EVI1 is aberrantly expressed, including Chromosomal inv(3)(q21;q26.2) or t(3;3)(q21;q26.2) alterations (MECOM-r) that account for about 50% of AML with EVI1 overexpression 31. AMLs with high levels of EVI1 have a poor prognosis and an overall survival time averaging between 10-14 months. EVI1 overexpression confers resistance in leukemia cells, highlighting the need to develop new targeted therapies for EVI1 overexpressing AMLs.
Here, we performed an unbiased chemical drug screening by evaluating the single agent activity of a collection of 2,480 oncology-focused, approved and investigational drugs (NCATS Mechanism Interrogation Plates, MIPE v5.0) against a panel of seven AML cell lines. These included four MECOM-r cell-lines (AML-191, AML-194, UCSD-AML1 and HNT-34) and three non-MECOM-r AMLs (MV4-11, OCI-AML3 and SET-2). Exploiting the mechanistic redundancy built in the library, we identified target-level sensitivities in MECOM-r AML cells and relative activity as compared to other AML subtypes.
A collection of 2480 mechanistically annotated dugs (MIPE v5.0) was used to screen four 3q26.2 rearranged AML cell lines and three non-3q26.2 rearranged AML cell lines. This library purposely exploits redundancy by including multiple inhibitors of key onco-targets, while simultaneously encompassing mechanistic diversity, targeting more than 800 distinct mechanisms of action. Briefly, cells were seeded in 5 uL of growth media using a Multidrop Combi dispenser into 1536 well white polystyrene tissue culture treated plates (Corning) at a density of 500cells/well. For each cell-line, for each of the 2480 drugs in MIPE v5.0 library, an 11-point dose curve was generated via a 1536 pin-tool. Plates were incubated for 48 hr at standard incubator conditions, covered by a stainless steel gasketed lid to prevent evaporation. Cell viability was determined by luminescence based, Cell Titer Glo assay (Promega). In detail, 3 uL of Cell Titer Glo were added to each well and plates were incubated at room temperature for 15 min with a stainless-steel lid in place. Luminescence readings were taken using a Viewlux (PerkinElmer) with a 2 s exposure time per plate. Compound dose-response curves were normalized to DMSO and empty well controls on each plate. Quantitative drug activity data from dose-response curves was determined utilizing area Under the Curve (AUC) and Z-transformed AUC (Z-AUC, a mean-centering transformation applied to each individual cell-line screened).
Potency is read from the fitted curve at half-maximal effect.

Compound | Potency | viability (% of control) [%]
COC(=O)C1=C(C)NC(C)=C(C(=O)OCCN2CCN(C(c3ccccc3)c3ccccc3)CC2)C1c1cccc([N+](=O)[O-])c1 (stereo not given) | 20.9 µM (active) | –
NC(=O)Nc1sc(-c2ccc(F)cc2)cc1C(N)=O | 2.35 µM (active) | –
COc1cc(N2CCC(O)CC2)ccc1Nc1cc(Nc2ccccc2S(=O)(=O)C(C)C)c2cc[nH]c2n1 | 18.6 µM (active) | –
Cc1cc(OCCCS(C)(=O)=O)cc(C)c1-c1cccc(COc2ccc3c(c2)OC[C@H]3CC(=O)O)c1 | – | 112
OCc1ccc(-c2ccc(-c3ccc(CO)s3)o2)s1 | 18.6 µM (active) | –
Nc1ncnc2c1nc(Cl)n2[C@@H]1O[C@H](CO)[C@@H](O)[C@@H]1O | 13.2 µM (active) | –
Cc1c(CCOc2ccc(C(=O)O)cc2)c2cc(Cl)ccc2n1C(c1ccccc1)c1ccccc1 | – | 140
CCN(CC)CCCCNc1ncc2cc(-c3cc(OC)cc(OC)c3)c(NC(=O)NC(C)(C)C)nc2n1 | 16.6 µM (active) | –
Cc1[nH]c(=O)c(C#N)cc1-c1ccc2nccn2c1 | – | 109
COC(=O)Nc1ccc(-c2nc(N3CCOCC3)c3cnn(C4CCN(Cc5cccnc5)CC4)c3n2)cc1 | 2.63 µM (active) | –
Cc1ccc(O)c(C(CCN(C(C)C)C(C)C)c2ccccc2)c1 (stereo not given) | – | 113
Cc1cn2cc(C(=O)N(C)CCO)cc(N[C@@H]3CCOc4cccc(C)c43)c2n1 | – | 114
CC(C)C[C@@H](C(=O)N[C@H](C(=O)OC1CCCC1)c1ccccc1)[C@H](O)C(=O)NO | 13.2 µM (active) | –
CCCc1nc2c(C)cc(-c3nc4ccccc4n3C)cc2n1Cc1ccc(-c2ccccc2C(=O)O)cc1 | – | 115
CC[C@H](CC#N)OC(=O)N[C@@H](C)c1cccc(NC(=O)Nc2ccc(-c3cnco3)c(OC)c2)c1 | 0.468 µM (active) | –
Oc1ccc(/C=C/c2cc(O)cc(O)c2)cc1 | 14.8 µM (active) | –
FC(F)(F)c1ccc(CNc2ccc(Cc3c[nH]c4ncccc34)cn2)cc1 | 20.9 µM (active) | –
C[N+]1(C)[C@@H]2CC(OC(=O)[C@H](CO)c3ccccc3)C[C@H]1[C@@H]1O[C@@H]12 (stereo not given in full) | – | 107
O=C1C(Cl)=C(NCCN2CCOCC2)C(=O)c2ncccc21 | 3.72 µM (active) | –
C=CCn1c(=O)c2cnc(Nc3ccc(N4CCN(C)CC4)cc3)nc2n1-c1cccc(C(C)(C)O)n1 | 1.66 µM (active) | –

Compound | Potency | viability (% of control) [%]
CCOc1cc2ncc(C#N)c(Nc3ccc(F)c(Cl)c3)c2cc1NC(=O)/C=C/CN(C)C | 4.17 µM (active) | –
CC(Cc1ccc(O)c(O)c1)(NN)C(=O)O (stereo not given) | – | 63.3
Cn1cc(-c2[nH]c3cc(NC(=O)[C@H](N)C4CCCCC4)cc4c3c2C=NNC4=O)cn1 | 5.25 µM (active) | –
CCc1cc(C(N)=O)ccc1-n1nc(C(C)C)c2c(-n3cnc(-c4cnn(C)c4)c3)ccnc21 | 1.86 µM (active) | –
Nc1nc2ccc(OC(F)(F)F)cc2s1 | 20.9 µM (active) | –
Cc1nnc(C(C)C)n1C1CC2CCC(C1)N2CCC(NC(=O)C1CCC(F)(F)CC1)c1ccccc1 (stereo not given) | – | 82.9
Nc1nc(Nc2ccc(S(N)(=O)=O)cc2)nn1C(=O)c1c(F)cccc1F | 2.95 µM (active) | –
CC(C)C[C@H](NC(=O)[C@@H](NC(=O)c1cccc(-c2ccccc2)n1)[C@@H](C)O)B(O)O | 0.0407 µM (active) | –
CC1(C)CC(=O)c2c(C(F)(F)F)nn(-c3ccc(C(N)=O)c(NC4CCC(OC(=O)CN)CC4)c3)c2C1 (stereo not given) | 0.209 µM (active) | –
CC(C)=CC[C@@H](O)C1=CC(=O)c2c(O)ccc(O)c2C1=O | 14.8 µM (active) | –
COc1cccc2cc(-c3nc(C4CCC(C(=O)O)CC4)n4ncnc(N)c34)[nH]c12 (stereo not given) | 1.66 µM (active) | –
CCCCN(CCCC)C(=O)CN1C[C@H](c2ccc3c(c2)OCO3)[C@@H](C(=O)O)[C@@H]1c1ccc(OC)cc1 | – | 136
COc1cccc(-c2cc(=O)c3ccccc3o2)c1N | 5.25 µM (active) | –
CCN(CC)Cc1ccc2cc(COC(=O)Nc3ccc(C(=O)NO)cc3)ccc2c1 | 0.662 µM (active) | –
COc1cccc(Nc2c(C(N)=O)cnc3c(C)cc(S(=O)(=O)c4cccc(C(=O)N(C)C)c4)cc23)c1 | 16.6 µM (active) | –
C[C@@H]1O[C@@H](O[C@@H]2\C=C/C=C\C=C/C=C\C[C@H](C)OC(=O)/C=C\[C@H]3O[C@@H]3C[C@H](O)C[C@]3(O)C[C@@H](O)[C@@H](C(=O)O)[C@H](C2)O3)[C@H](O)[C@H](N)[C@@H]1O | – | 114
Cc1ccc(S(=O)(=O)N[C@@H](Cc2ccccc2)C(=O)CCl)cc1 | 16.6 µM (active) | –
c1cc(CN2CCCNCCNCCCNCC2)ccc1CN1CCCNCCNCCCNCC1 | – | 78
COc1cc(C[C@@H](CO)[C@H](CO)Cc2ccc(O)c(OC)c2)ccc1O | – | 111
O=C1[C@H](CC[C@H](O)c2ccc(F)cc2)[C@@H](c2ccc(O)cc2)N1c1ccc(F)cc1 | 20.9 µM (active) | –
